Data reported in PubChem BioAssay (EPA / NIEHS).
Values joined by “and” are separate entries in the source; they are usually repeats but may differ in a detail not shown here. Equal values may be shown once. Some structures have more than one record in an assay (separate samples or runs), and their calls can disagree. Active and inactive are the calls of the source. How the source made its calls: active means hit-call score of the fitted dose curve at least 0.9, where 1 is the maximum; inactive means score below 0.9.

Key:
[1] = APR_HepG2_P-H2AX_72hr: Apredica 72-hour HepG2 Assay for H2AX Phosphorylation (AID 2282916); settings: imaging, actives raise or lower the signal;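 further: phospho-histone H2A.x immunostain intensity per cell marking DNA damage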
Procedure, shortened: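 Human hepatoma HepG2 cells are dosed across ten concentrations (0.39 to 200 uM, 0.5% v/v DMSO) and incubated 72 hr. Phospho-histone H2A.x is then detected by antibody staining alongside c-Jun and Hoechst, and quantified by automated fluorescence imaging.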

[2] = APR_HepG2_MitoticArrest_72hr: Apredica 72-hour HepG2 Assay for Mitotic Arrest (AID 2282918); settings: high-content imaging, actives raise or lower the signal
Procedure, shortened: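 HepG2 cells treated 72 h at 0.39–200 uM, 0.5% DMSO final; formaldehyde-fixed, stained with Hoechst 33342 and phospho-histone H3 antibody, imaged by high-content fluorescence; bidirectional fit versus DMSO.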

[3] = APR_HepG2_MicrotubuleCSK_72hr: Apredica 72-hour HepG2 Assay for Microtubule CSK Stabilty (AID 2282919); settings: HepG2 microtubule cytoskeleton, high-content imaging, actives raise or lower the signal
Procedure, shortened: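 Ten-point dosing (0.39–200 uM, 0.5% DMSO) of HepG2 for 72 hr, with taxol as the cytoskeletal positive control. The cells were formaldehyde-fixed and then stained with alpha-tubulin/Cy5 and Hoechst. Imaging at 20x used a −2 um Z offset for tubulin.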

[4] = APR_HepG2_P-H2AX_24hr: Apredica 24-hour HepG2 Assay for H2AX Phosphorylation (AID 2282920); settings: high-content imaging, actives raise or lower the signal
Procedure, shortened: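 HepG2 cells dosed 24 h at 0.39–200 uM (10 points, duplicate, 0.5% DMSO final). Formaldehyde-fixed and permeabilized, then immunostained for phospho-H2A.x with Hoechst. Fluorescence quantified by high-content imaging, fitted bidirectionally versus DMSO.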

[5] = APR_HepG2_StressKinase_72hr: Apredica 72-hour HepG2 Assay for Stress Kinase (AID 2282921); settings: HepG2 stress kinase (phospho-c-Jun) imaging, actives raise or lower the signal
Procedure, shortened: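 After a 72 h compound treatment spanning 0.39 to 200 uM, formaldehyde-fixed cells are labelled for phosphorylated c-Jun and nuclei, imaged by automated fluorescence microscopy, and activity is fitted in both directions relative to DMSO controls.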

[6] = APR_HepG2_StressKinase_24hr: Apredica 24-hour HepG2 Assay for Stress Kinase (AID 2282922); settings: HepG2 stress kinase (phospho-c-Jun) imaging, actives raise or lower the signal
Procedure, shortened: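 After 24 hr compound treatment (up to 200 uM, final DMSO 0.5% v/v), HepG2 cells are fixed and multiplex-labeled; phospho-c-Jun intensity is captured by high-content fluorescence imaging and analyzed relative to DMSO.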

[7] = APR_HepG2_p53Act_72hr: Apredica 72-hour HepG2 Assay for p53 Activation (AID 2282923); settings: high-content imaging, actives raise or lower the signal;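 further: average cellular p53 protein immunofluorescence intensity in HepG2 cells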
Procedure, shortened: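 Imaging-based endpoint: after 72 hr compound exposure (up to 200 uM, 0.5% DMSO), fixed and permeabilized monolayers were labelled with anti-p53 antibody and imaged; signal change in either direction was fitted relative to DMSO controls.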

[8] = APR_HepG2_MitoMass_72hr: Apredica 72-hour HepG2 Assay for Mitochondrial Mass (AID 2282924); settings: high-content imaging, actives raise or lower the signal;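 further: MitoTracker Red CMXRos stain intensity per cell imaged as mitochondrial mass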
Procedure, shortened: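 Steps: treat HepG2 72 hr (0.39–200 uM, duplicate wells); load MitoTracker Red CMXRos, 250 nM, 30 min; fix with 3.7% formaldehyde, permeabilise with 0.5% Triton X-100; capture images, nuclei via Hoechst 33342; fit bidirectionally against DMSO.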

[9] = APR_HepG2_NuclearSize_72hr: Apredica 72-hour HepG2 Assay for Nuclear Size (AID 2282925); settings: high-content imaging, actives raise or lower the signal
Procedure, shortened: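 Compounds (0.39–200 uM, final DMSO 0.5%) were applied to HepG2 for 72 hr. Cells were then formaldehyde-fixed, permeabilized and labelled with Hoechst 33342. Nuclear diameter was quantified from six images per well.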

[10] = ATG_CRE_CIS: Attagene CIS-FACTORIAL HepG2 Assay for human cAMP Responsive Element (CRE) binding protein 3 (AID 2282926); settings: HepG2 CRE cis-reporter, Attagene multiplexed mRNA; actives raise or lower the signal
Procedure, shortened: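 Induced reporter mRNA from a CRE cis element, measured in HepG2 among many multiplexed units at 24 h. Detection used RT-PCR plus capillary electrophoresis of fluorescent fragments; DMSO served as negative control.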

[11] = ATG_DR4_LXR_CIS: Attagene CIS-FACTORIAL HepG2 Assay for human Liver X Receptor (LXR), DR4 submotif (AID 2282929); settings: HepG2 Attagene DR4 cis-reporter, mRNA transcription; actives raise or lower the signal
Procedure, shortened: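 HepG2 cells transiently transfected with cis-promoter-driven multiplexed reporter units (DR4 element) were dosed for 24 h. Reporter mRNA was quantified by RT-PCR, fluorescent primer extension, HpaI digestion and capillary electrophoresis; bidirectional fitting versus DMSO baseline.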

[12] = molecular target: Aryl hydrocarbon receptor (Homo sapiens) (UniProt P35869); assay: ATG_Ahr_CIS: Attagene CIS-FACTORIAL HepG2 Assay for human Aryl Hydrocarbon Receptor (Ahr) (AID 2282930); settings: HepG2 AhR cis-factorial reporter transcription; actives raise or lower the signal
Chain of Aryl hydrocarbon receptor (Homo sapiens) (P35869 whole entry, looked up): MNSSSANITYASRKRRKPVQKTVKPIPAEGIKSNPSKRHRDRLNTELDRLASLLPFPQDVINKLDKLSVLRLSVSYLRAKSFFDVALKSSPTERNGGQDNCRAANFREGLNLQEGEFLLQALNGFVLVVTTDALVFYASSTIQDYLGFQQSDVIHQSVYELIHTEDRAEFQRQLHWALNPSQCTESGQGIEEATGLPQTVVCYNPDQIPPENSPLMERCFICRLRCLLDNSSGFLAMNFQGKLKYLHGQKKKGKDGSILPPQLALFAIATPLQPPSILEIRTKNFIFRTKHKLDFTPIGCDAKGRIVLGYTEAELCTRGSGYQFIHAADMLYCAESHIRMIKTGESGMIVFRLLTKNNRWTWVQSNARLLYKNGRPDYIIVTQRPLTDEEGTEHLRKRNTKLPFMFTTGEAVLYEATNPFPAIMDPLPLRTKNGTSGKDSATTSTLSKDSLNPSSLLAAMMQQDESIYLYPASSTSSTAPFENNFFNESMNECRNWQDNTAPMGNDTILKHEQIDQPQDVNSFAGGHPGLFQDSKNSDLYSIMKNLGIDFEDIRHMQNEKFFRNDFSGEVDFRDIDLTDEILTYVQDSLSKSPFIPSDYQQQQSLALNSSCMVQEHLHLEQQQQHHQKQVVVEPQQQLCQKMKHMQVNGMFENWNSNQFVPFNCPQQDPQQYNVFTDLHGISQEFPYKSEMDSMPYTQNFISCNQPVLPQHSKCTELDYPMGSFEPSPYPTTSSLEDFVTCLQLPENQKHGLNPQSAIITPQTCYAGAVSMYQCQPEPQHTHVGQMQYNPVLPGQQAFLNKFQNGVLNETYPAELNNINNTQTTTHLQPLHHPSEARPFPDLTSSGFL
Procedure, shortened: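 Following 24 h of chemical dosing, transfected HepG2 liver cells with cis-driven reporter units were lysed for RNA; reporter mRNA was quantified via RT-PCR and capillary electrophoresis, and responses fitted bidirectionally from DMSO.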

[13] = ATG_AP_1_CIS: Attagene CIS-FACTORIAL HepG2 Assay for human Activator Protein 1 (AP-1) (AID 2282931); settings: HepG2 Attagene cis-factorial AP-1 reporter mRNA; actives raise or lower the signal
Procedure, shortened: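 HepG2 cells transiently transfected with cis-element-driven multiplex reporter units; 24 h compound exposure. Reporter mRNA quantified by RT-PCR, FAM-labelled fragments resolved by capillary electrophoresis; bidirectional fit versus DMSO baseline.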

[14] = ATG_BRE_CIS: Attagene CIS-FACTORIAL HepG2 Assay for human Bone Morphogenetic Protein (BMP) Response Element (BRE) (AID 2282933); settings: HepG2 BMP response element reporter, Attagene transcription factor profiling; actives raise or lower the signal
Procedure, shortened: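 Gain- or loss-of-signal was derived by bidirectional fitting against DMSO controls. The signal came from reporter mRNA, measured by RT-PCR and capillary electrophoresis, in HepG2 cells transiently carrying multiple reporter units and dosed for 24 h.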

[15] = molecular target: Retinoic acid receptor alpha (Homo sapiens) (UniProt P10276); assay: ATG_DR5_RAR_CIS: Attagene CIS-FACTORIAL HepG2 Assay for human Retinoic Acid Receptor Alpha (RARE), DR5 submotif (AID 2282934); settings: HepG2 Attagene cis-factorial RARE DR5 reporter, mRNA; actives raise or lower the signal;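 on AC50: reporter responds to endogenous RAR alpha beta and gamma in HepG2 not RARA alone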
Chain of Retinoic acid receptor alpha (Homo sapiens) (P10276 whole entry, looked up): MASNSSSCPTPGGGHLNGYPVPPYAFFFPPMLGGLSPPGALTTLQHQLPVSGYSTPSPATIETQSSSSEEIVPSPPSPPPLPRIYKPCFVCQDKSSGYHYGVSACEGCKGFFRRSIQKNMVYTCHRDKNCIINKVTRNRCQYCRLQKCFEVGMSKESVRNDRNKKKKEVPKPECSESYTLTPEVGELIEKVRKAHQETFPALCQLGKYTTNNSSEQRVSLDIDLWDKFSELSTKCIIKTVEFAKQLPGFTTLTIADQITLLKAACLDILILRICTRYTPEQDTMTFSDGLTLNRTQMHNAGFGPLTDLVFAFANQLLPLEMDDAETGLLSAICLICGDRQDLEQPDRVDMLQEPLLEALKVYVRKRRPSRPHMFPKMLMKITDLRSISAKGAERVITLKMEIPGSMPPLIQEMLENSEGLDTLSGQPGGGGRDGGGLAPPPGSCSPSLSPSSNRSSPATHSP
Procedure, shortened: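 Transfected HepG2 reporter cells are exposed to chemicals for 24 h. Then RNA is extracted and the DR5 element reporter transcript is measured by RT-PCR and capillary electrophoresis, with bidirectional curve fitting relative to DMSO.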

[16] = molecular target: Transcription factor E2F1 (Homo sapiens) (UniProt Q01094); assay: ATG_E2F_CIS: Attagene CIS-FACTORIAL HepG2 Assay for human E2F Transcription Factor 1 (AID 2282935); settings: HepG2 Attagene cis-reporter, E2F reporter RNA transcripts; actives raise or lower the signal
Chain of Transcription factor E2F1 (Homo sapiens) (Q01094 whole entry, looked up): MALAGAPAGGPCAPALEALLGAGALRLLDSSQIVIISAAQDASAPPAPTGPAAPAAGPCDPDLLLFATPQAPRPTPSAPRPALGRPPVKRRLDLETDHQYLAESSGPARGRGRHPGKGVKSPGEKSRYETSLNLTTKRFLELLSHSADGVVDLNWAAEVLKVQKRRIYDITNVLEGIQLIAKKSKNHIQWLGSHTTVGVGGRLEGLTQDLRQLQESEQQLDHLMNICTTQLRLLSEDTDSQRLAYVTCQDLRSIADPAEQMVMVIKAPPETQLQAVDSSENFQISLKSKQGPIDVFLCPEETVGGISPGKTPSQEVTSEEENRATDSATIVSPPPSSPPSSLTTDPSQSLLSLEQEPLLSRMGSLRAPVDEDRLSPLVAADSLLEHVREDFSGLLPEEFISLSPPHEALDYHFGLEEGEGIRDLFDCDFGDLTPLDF
Procedure, shortened: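 First, HepG2 cells were transfected with reporter transcription units. Next, they were dosed for 24 h. Then RNA was isolated, converted to cDNA, PCR-amplified, FAM-labeled, HpaI-digested and analyzed by capillary electrophoresis.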

[17] = molecular target: CCAAT/enhancer-binding protein beta (Homo sapiens) (UniProt P17676); assay: ATG_C_EBP_CIS: Attagene CIS-FACTORIAL HepG2 Assay for human CCAAT/Enhancer Binding Protein (C/EBP) beta (AID 2282927); settings: HepG2 Attagene cis-factorial transcription factor reporter; actives raise or lower the signal
Chain of CCAAT/enhancer-binding protein beta (Homo sapiens) (P17676 whole entry, looked up, the tested form may be a part): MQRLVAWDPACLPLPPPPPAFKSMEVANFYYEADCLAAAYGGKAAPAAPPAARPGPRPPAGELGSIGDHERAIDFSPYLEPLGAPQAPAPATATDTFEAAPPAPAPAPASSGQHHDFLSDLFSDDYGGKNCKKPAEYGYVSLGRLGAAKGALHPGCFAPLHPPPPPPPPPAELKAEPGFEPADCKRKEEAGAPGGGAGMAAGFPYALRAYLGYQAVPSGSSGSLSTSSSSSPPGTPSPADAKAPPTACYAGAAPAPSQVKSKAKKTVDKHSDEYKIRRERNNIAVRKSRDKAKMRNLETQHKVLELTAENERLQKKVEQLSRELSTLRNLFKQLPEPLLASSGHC
Procedure, shortened: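 Chemical-treated HepG2 cells (24 h) bearing cis-regulated reporter constructs were processed for total RNA, then reverse transcription, PCR amplification, fluorescent primer extension and fragment analysis; gain- and loss-of-signal were fitted against DMSO.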

[18] = ATG_CMV_CIS: Attagene CIS-FACTORIAL HepG2 Assay for human CMV (Internal Marker) (AID 2282928); settings: HepG2 CMV promoter reporter, transcription factor profiling; actives raise or lower the signal;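 further: endpoint acts as a background internal control marker rather than a target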
Procedure, shortened: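 24 h chemical treatment, HepG2 with transient multi-reporter transfection; RNA → oligo(dT) RT → PCR → 6-FAM extension → HpaI digest → CE fluorescence. Bidirectional fit, DMSO negative control.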

[19] = APR_HepG2_MitoMembPot_72hr: Apredica 72-hour HepG2 Assay for Mitochondrial Membrane Potential (AID 2282917); settings: imaging, actives raise or lower the signal
Procedure, shortened: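 HepG2 cells exposed 72 h to compounds at 0.39–200 uM (0.5% v/v DMSO, duplicates); MitoTracker Red CMXRos 250 nM loaded 30 min before 3.7% formaldehyde fixation, imaged by HCS fluorescence. Bidirectional fit versus DMSO.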

[20] = ATG_AP_2_CIS: Attagene CIS-FACTORIAL HepG2 Assay for human Activator Protein 2 (AP-2) (AID 2282932); settings: HepG2 AP-2 cis-reporter, Attagene transcription factor profiling; actives raise or lower the signal
Procedure, shortened: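 Cells (HepG2) transfected with promoter-driven reporter constructs, treated 24 h. Total RNA reverse-transcribed, reporter cDNA PCR-amplified, FAM-labelled by primer extension, digested, resolved by capillary electrophoresis. Activity fitted both directions versus DMSO.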

Measured: AC50

CC(C)CCCCCCc1ccc(O)cc1
inactive: [5] | [6] | [9] | [10] | [11] | [12] | [13] | [14] | [15] | [16]
active: [1] 30.1 µM | [2] 30.9 µM | [3] 62.1 µM | [4] 100 µM | [7] 29.7 µM | [8] 21.4 µM | [10] 17.3 µM and 16.4 µM | [11] 15.9 µM and 21 µM and 16.6 µM | [12] 21 µM | [13] 17 µM | [14] 20.7 µM | [15] 11.1 µM

CCCN(CCC)c1c([N+](=O)[O-])cc(C(F)(F)F)c(N)c1[N+](=O)[O-]
active: [3] 51.2 µM | [18] 24.5 µM | [11] 6.65 µM | [12] 28.9 µM | [13] 63 µM | [14] 36.1 µM
not listed: [19] | [20]
inactive: all other assays above

S=C(S)NCCNC(=S)S.[Mn+2].[S-]C([S-])=NCCN=C([S-])[S-].[Zn+2]
inactive: [1] | [19] | [2] | [3] | [5] | [6] | [8] | [9] | [10] | [17] | [11] | [12] | [13] | [20] | [14] | [16]
active: [1] 50 µM [middle of 6 runs] | [2] 51.9 µM [middle of 5 runs] | [4] 50 µM [middle of 7 runs] | [5] 39.8 µM | [6] 40.9 µM and 82.9 µM | [8] 31.4 µM and 52.5 µM and 169 µM | [9] 80.6 µM | [10] 10.1 µM and 9.92 µM | [11] 8.2 µM and 50 µM and 67.7 µM | [12] 20.7 µM [middle of 4 runs] | [13] 20.7 µM [middle of 4 runs] | [20] 4.93 µM
